From publication PMC7826789 (International Journal of Molecular Sciences, 2021)

tested on: KDR

SMILES	Kinases covered
COc1cc2nccc(Nc3ccc(OCc4ccc(NC(C)=O)cc4)cc3)c2cc1OC [GW440135]	KDR
COC(=O)Nc1nc2ccc(Oc3ccc(NC(=O)Nc4cc(C(F)(F)F)ccc4F)cc3)cc2s1.Cl [GW693917A]	KDR
Cl.O=C(Nc1ccc(Oc2ccc3[nH]c(NC(=O)c4ccco4)nc3c2)cc1)Nc1cc(C(F)(F)F)ccc1F [GW683134A]	KDR
Nc1ncnc2occ(-c3ccc(NC(=O)Nc4cc(C(F)(F)F)ccc4F)cc3)c12 [GW770249X]	KDR
CN1CCN(C(=O)c2ccc(NC(=O)Nc3ccc(N(C)c4ccnc(Nc5ccc(CS(C)(=O)=O)cc5)n4)cc3)cc2)CC1.Cl [GW830263A]	KDR
Cl.O=C(Nc1ccc(Oc2ccc3[nH]c(NC(=O)c4ccccc4)nc3c2)cc1)Nc1cc(C(F)(F)F)ccc1F [GW709042A]	KDR
Cn1ccc2ncnc(Oc3ccc(NC(=O)Nc4ccccc4)cc3)c21 [TPKI-69]	KDR

tested on: KIT

SMILES	Kinases covered
C/C(Nc1ccc(S(N)(=O)=O)cc1)=C1/C(=O)Nc2ccccc21 [GW335962X]	KIT
CCS(=O)(=O)c1ccc(OC)c(Nc2ncc(-c3cccc(F)c3)o2)c1 [GW621970X]	KIT
Nc1n[nH]c2ncc(-c3ccccc3)cc12 [SB-517081]	KIT
CCS(=O)(=O)c1ccc(OC)c(Nc2ncc(-c3cccc(OC)c3)o2)c1 [GW580509X]	KIT
COc1cc2nccc(Nc3ccc(OCc4ccc(NC(C)=O)cc4)cc3)c2cc1OC [GW440135]	KIT
Cl.O=C(Nc1ccc(Oc2ccc3[nH]c(NC(=O)c4ccco4)nc3c2)cc1)Nc1cc(C(F)(F)F)ccc1F [GW683134A]	KIT
Nc1ncnc2occ(-c3ccc(NC(=O)Nc4cc(C(F)(F)F)ccc4F)cc3)c12 [GW770249X]	KIT
Cn1ccc2ncnc(Oc3ccc(NC(=O)Nc4ccccc4)cc3)c21 [TPKI-69]	KIT
O=C(Nc1ccccc1)Nc1cccc(Oc2ccc3nccn3n2)c1 [TPKI-39]	KIT

tested on: LRRK2

SMILES	Kinases covered
CNc1nc(Nc2ccc(C(=O)N3CCOCC3)cc2OC)nc2[nH]cc(Cl)c12 [JH-II-127]	LRRK2
C[C@@H]1CCNC(=O)c2cc3ccc(C(=O)Nc4nc5ccccc5n4CCCN(C)C)cc3n21 [BI00645435]	LRRK2
O=C(Nc1cccnc1)c1cc(-c2ccnc(F)c2)ccc1OCc1ccccc1 [GSK2578215]	LRRK2
CNc1nc(Nc2ccc(C(=O)N3CCOCC3)cc2OC)ncc1Cl [HG-10-102-01]	LRRK2
